Screens from PubChem BioAssay.
TIM10 inh: growth inhibitors of isogenic TIM10 control yeast, primary screen, counter-screen for tim10-1 yeast inhibitor project, luminescence, uHTS; S. cerevisiae TIM10 strain growth, BacTiter-Glo luminescence, 24 h; inhibition, % at 10 µM; 330,000 compounds, 1.4% hits; AID 463195, 2010;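 active = inhibition of 40% or more at the single tested concentration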;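 also: wild-type TIM10 isogenic control strain grown at permissive 25 °C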
tim23-1 inh: growth inhibitors of tim23-1 mutant yeast, primary screen, luminescence, uHTS; S. cerevisiae tim23-1 growth, BacTiter-Glo luminescence, 24 h; inhibition, % at 20 µM; 330,000 compounds, 1.3% hits; AID 463212, 2010;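 active = growth inhibition of the mutant yeast at or above 50%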;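 also: temperature-sensitive mutant grown at 25 °C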
tim10-1 inh: growth inhibitors of tim10-1 mutant yeast, primary screen, luminescence, uHTS; inhibition, % at 20 µM; S. cerevisiae tim10-1 ts strain growth, BacTiter-Glo, 24 h; 330,000 compounds, 2.2% hits;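 active = inhibition of at least 40%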;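 also: mutant grown at 25 °C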
PfHsp90 set2: growth inhibition of PfHsp90-expressing yeast, primary screen, antimalarial PfHsp90 inhibitor project, S. cerevisiae, BacTiter-Glo luminescence, single point, set 2. inhibition, % at 9.4 µM. 310,000 compounds, 0.32% hits. BacTiter-Glo ATP, 48 h; yeast lacking PDR1 and PDR3 efflux regulators;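 active = every replicate shows inhibition above about 80%, whatever the replicate mean, limit read from the data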
NALP1 yeast inh: NALP1 inflammasome inhibitors in reconstituted yeast, colorimetric, S. cerevisiae, triplicate retest. 280,000 compounds, 0.61% hits. S. cerevisiae NALP1/ASC/caspase-1 growth, X-gal OD620, 72 h. inhibition, % at 10 µM. AID 2071, 2009; in the data active = inhibition mostly above about 24%, no sharp cut-off; inactive = mostly below about 32%
NALP3 yeast inh: NALP3 inflammasome inhibitors in reconstituted yeast, primary screen, luminescence, uHTS | inhibition, % at 10 µM | 330,000 compounds, 0.39% hits | Yeast reconstituted NLRP3/ASC/caspase-1, beta-gal luminescence, 24 h | AID 2825, 2010;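 active = inhibition of 50% or more; inactive = inhibition below 50%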
tim10-1 conf: growth inhibitors of tim10-1 mutant yeast, confirmation, single concentration, luminescence, S. cerevisiae. shares compounds with tim10-1 inh. S. cerevisiae tim10-1 ts strain growth, BacTiter-Glo, 24 h. inhibition, % at 20 µM. 7,400 compounds, 56% hits;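 active = inhibition of yeast growth at or above a set limit in either of two repeat tests at 20 µM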;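 also: tim10-1 mutant grown at permissive 25 °C to find synthetic lethal compounds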
Numbers stand for hits; – = inactive; · = no result given; ! = a repeat was not active. Shown are actives, neighbours in structure and some others; about 4.1% of the full set was active somewhere.

SMILES	TIM10 inh	tim23-1 inh	tim10-1 inh	PfHsp90 set2	NALP1 yeast inh	NALP3 yeast inh	tim10-1 conf
CCN(Cc1nc2cc(Cl)ccc2c(=O)[nH]1)C(=O)c1cc(C2CC2)nn1-c1ccccc1	–	–	–	·	·	–	·
CCOc1ccc(C2Nc3cccc4cccc(c34)N2)cc1OC	–	–	–	–	–	–	·
Cc1nc(CN2CCN(C(=O)NC3(c4ccccc4)CC3)CC2)cs1	–	–	–	–	–	–	·
COc1cc2c(C#N)c(N3CCCC3)nc(N)c2c(N)n1	–	–	43!	–	·	–	–
CCC(=O)Nc1ccc2c(c1)nc1n2CCSC1	–	–	–	–	–	–	·
COCCNC(=S)N1CCN(c2nc(-c3ccccc3)cs2)CC1	–	–	41.4	–	–	–	32.1
COC(=O)C1CCN(C2CC(=O)N(c3cc(C)cc(C)c3)C2=O)CC1 (stereo not drawn)	–	–	40	105	–	–	32
COc1ccc(NC(=O)CNc2cccc(S(=O)(=O)N3CCCCCC3)c2)c([N+](=O)[O-])c1	–	–	–	–	·	–	·
CN1C(=O)S/C(=C/c2cccnc2)C1=O	–	–	–	–	–	–	·
O=C(NCC(c1ccccc1Cl)N1CCCC1)c1ccc(N2CCCC2=O)cc1 (stereo not drawn)	–	–	–	·	·	–	·
COC(=O)C1CCN(C(=O)c2ccc3nc(-c4cccc(OC)c4)oc3c2)CC1	–	–	42	–	–	–	–
CCn1c(-c2csc3c2CCC(C)C3)n[nH]c1=S (stereo not drawn)	–	–	48	–	–	–	–
Cc1cc(Cl)ccc1OC(C)C(=O)N1CCCN(C(=O)C(C)Oc2ccc(Cl)cc2C)CC1 (stereo not drawn)	–	–	44	–	–	–	–
COc1cccc(C(=O)N2CCN(C(=O)C3CC3)CC2)c1	–	–	–	–	–	–	·
O=C(O)CC/C(=N\NC(=O)c1ccncc1)c1ccccc1	–	–	–	–	–	–	·
COC(=O)c1c(Cc2ccccc2Cl)c[nH]c1C	–	–	41.0	–	–	–	–
CCCc1cc(=O)[nH]c(SCC(=O)NCC2COc3ccccc3O2)n1 (stereo not drawn)	–	–	–	–	·	–	·
CCCCN(CC)c1nc(N)c(C#N)c(CC#N)c1C#N	–	–	–	·	–	–	·
O=[N+]([O-])c1ccc(/C=N/Nc2nc(-c3ccccc3)c3cc(Br)ccc3n2)o1	–	–	–	–	–	–	·
C[C@@]12C(=O)N(c3ccc(F)cc3)C(=O)N1[C@@H]1c3ccccc3OC[C@@H]1[C@H]2c1ccccc1	–	–	–	–	–	–	·
Cc1c(C(=O)c2ccc(F)cc2F)c2ccccn2c1CCC#N	–	–	–	–	–	–	·
CC(=O)c1ccc(CCCCc2ccc(C(C)=O)cc2)cc1	·	·	·	–	·	·	·
CCCCCCC1C(C#N)=C(N)OC2=C1C(=O)CC(C)(C)C2 (stereo not drawn)	–	–	–	–	–	–	·
COCCCNC(=S)N/N=C/c1ccc2c(c1)OCO2	–	–	41	–	–	–	–
CCOC(=O)c1cc(C)n(-c2ccc(Cl)cc2)c1C	–	–	–	–	–	–	·
SMILES	TIM10 inh	tim23-1 inh	tim10-1 inh	PfHsp90 set2	NALP1 yeast inh	NALP3 yeast inh	tim10-1 conf
S=C(NCCCN1CCOCC1)N1CCN(c2nc(-c3ccc(Cl)cc3)cs2)CC1	–	–	–	–	–	–	·
CC(C)NC(=O)C(=O)Nc1ccc2c(c1)N(S(=O)(=O)c1cccs1)CCC2	–	–	43	–	·	–	–
COc1ccc(OC)c(NC(=O)c2cccc3c2C(=O)N(C2CCCCC2)C3)c1	–	–	54	–	–	–	–
CCN(CC)c1ccc(NC(=O)CCCCCN2C(=O)c3ccccc3C2=O)cc1	–	–	46	·	–	–	42
O=C(O)C1CC(c2ccccc2)=Nc2ccccc2S1 (stereo not drawn)	–	–	–	–	–	–	·
CCn1cc(C(=O)N2CCCC(N3CCN(c4ccccc4C)CC3)C2)cn1 (stereo not drawn)	–	–	–	–	–	–	·
Clc1ccccc1OCc1nnc(-c2ccccc2Br)o1	–	–	49	–	–	–	34
N#C/C(=C\c1ccc(-c2nc3ccccc3s2)o1)C(N)=O	–	–	40.2	–	·	–	–
CC(=O)Cn1ncc(N(C)Cc2ccccc2)c(Cl)c1=O	–	–	–	–	–	–	·
COCCCNC(=S)N1CCN(c2nc(-c3ccc(F)cc3)cs2)CC1	–	–	43.9	–	–	–	32.7
Cc1ccccc1C(=O)N1CCN(c2ccc(NC(=O)c3ccc4c(c3)OCO4)cc2)CC1	–	–	44	·	–	–	29
CCOc1ncccc1C(=O)Nc1cc(S(=O)(=O)N2CCCCC2)ccc1C	–	–	–	·	·	–	·
O=C(NC1CCCCC1)N1CCN(c2nc(-c3ccccc3)cs2)CC1	–	–	45.5	–	–	–	–
CC1CN(C(=O)c2cc(S(=O)(=O)N3CCCCC3)ccc2Cl)CC(C)O1 (stereo not drawn)	–	–	–	–	·	–	·
CC(C)Nc1nc(Cl)nc(NCCOc2ccccc2)n1	–	–	40.1	–	–	–	–
CCNC(=S)NNC(=O)c1cc(-c2cc(C)ccc2C)nc2ccccc12	–	–	45	–	–	–	41
Cc1cc(Cl)cc(Cl)c1OCC(=O)NCc1ccco1	–	–	50.3	–	–	–	40.4
COc1ccccc1C(=O)N1CCN(c2nc3cc(C)c(C)cc3cc2C#N)CC1	–	–	43	–	–	–	–
COc1cc(C)ccc1Oc1ncnc(N)c1[N+](=O)[O-]	–	–	–	–	–	–	·
O=C(C1CCN(C2CC(=O)N(c3cccc(Cl)c3)C2=O)CC1)N1CCCC1 (stereo not drawn)	–	–	55	106	–	–	47
CC1(C)CC(=O)/C(=C(\O)c2ccccc2)C(=NCCc2ccccc2)C1	–	–	45.0	–	–	–	–
CCCCCCC(=O)OCC(=O)c1ccc2c(c1)NC(=O)CO2	–	–	40.3	–	–	–	–
CCOc1ccc(-n2c(CCc3ccccc3)n[nH]c2=S)cc1	–	–	41	–	–	–	–
